Assay outcomes deposited in PubChem by National Center for Advancing Translational Sciences (NCATS).
IL1B secr inh: inhibitors of inflammasome signaling (IL-1 beta secretion); 360,000 tested, 4.7% active; THP-1 LPS/ATP IL-1B secretion, AlphaLISA, 16 h; hits give low values; activity change, % at 57.5 µM; in the data active = activity change below about -50%; inconclusive = mostly about -30% to -49%; note: % is set by controls: 0 for no effect and ±100 for the full control effect
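THP-1 cells pretreated 1 hr with compounds (up to 57.5 uM final), then stimulated with LPS (250 ng/mL final) plus ATP (1.25 mM final); secreted IL-1B measured by AlphaLISA after 16 hr, decreased signal indicating inhibition.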
TDP1 cell noCPT: qHTS for Inhibitors of human tyrosyl-DNA phosphodiesterase 1 (TDP1): qHTS in cells in absence of CPT | DT40 Tdp1-/- hTDP1 cells, no CPT, ATP luminescence, 48 h | Potency, µM (titrated, usually from 46.2 µM), inactives show at the top dose activity change, negative = growth inhibition, actives largely listed as inhibitors | 420,000 tested, 15% active | AID 686978, 2013; note: potency is the fitted concentration of half-maximal effect; % is set by controls: 0 for no effect and ±100 for the full control effect; nearly all actives have a fitted effect of over 55% in size
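No-CPT arm: Tdp1-/-;hTDP1 DT40 cells (400/well) plus compounds, incubated ≥48 hr at 37 °C. Readout CellTiter-Glo luminescence.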
SW480 rerep: induces DNA re-replication in SW480 colon adenocarcinoma cells; Potency, µM (doses to about 46.1 µM), for the others: at the top dose re-replication activation, actives largely listed as activators; 340,000 tested, 1.8% active; SW480 DNA re-replication, Hoechst DNA content imaging, 48 h; note: potency is the fitted concentration of half-maximal effect; % of control where 0% means no effect; nearly all actives have a fitted effect of over 55% in size
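DNA re-replication was detected as more nuclei of elevated Hoechst intensity after 48 hr exposure to compound (23 nL pinned per well of 250 cells).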
MCF10A rereplic: DNA re-replication induction in MCF 10a cells | Potency, µM (top dose mostly 46.1 µM), inactives show at the top dose activity, positive = re-replication, actives largely listed as activators | 350,000 tested, 2.9% active | MCF 10A DNA re-replication, Hoechst nuclear intensity, 48 h; note: potency is the fitted concentration of half-maximal effect; % of control where 0% means no effect; nearly all actives have a fitted effect of over 50% in size
BCR signal inh: chronic active BCR signaling inhibition. ABC-DLBCL IkBa-CBG/CBR reporter, luminescence ratio, 4 h. Potency, µM (highest dose often 46.1 µM), without a hit: top-dose activity change, negative = inhibition, actives largely listed as inhibitors. 340,000 tested, 0.05% active; active = well fitted inhibition curve with a large enough effect in the signal ratio, with a control signal flat, not every such curve was filed as active; inconclusive = small, poorly fitted or top-dose-only effect, or effect the other way, or a change in a side signal; the % refers to the signal ratio;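 note: potency is the fitted concentration of half-maximal effect; plate controls were basal doxycycline-induced cells for no effect and cells given 10 µM MG132 for full effect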
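TMD8 human ABC-DLBCL cells with doxycycline-inducible IκBα–green luciferase fusion and unfused red luciferase, in 0.5% FBS medium; compounds up to 46 uM, 4 h at 37C. Green/red luminescence ratio, filter-overlap corrected, fitted to concentration-response curves.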
TDP1 cell CPT: growth inhibition of DT40 Tdp1-/-;hTDP1 cells with camptothecin (screen for TDP1 inhibitors). chicken DT40 Tdp1-/-;hTDP1 cells + 20 nM CPT, ATP luminescence, 48 h. Potency, µM (doses to about 46.2 µM), without a hit: top-dose activity change, negative = growth inhibition, actives largely listed as inhibitors. 420,000 tested, 12% active; note: potency is the fitted concentration of half-maximal effect; % is set by controls: 0 for no effect and ±100 for the full control effect; nearly all actives have a fitted effect of over 55% in size
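Chicken DT40 Tdp1-/- cells stably complemented with human TDP1 were seeded at 400 cells/well in medium containing 20 nM camptothecin, exposed to pin-transferred compounds, and grown at 37 °C for at least 48 hr. Viability was read as ATP luminescence.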
* = called active by the depositor; u = inconclusive; x = not tested or not shown. A selection: hits, their analogues and other compounds. The true share with any hit is near 19%. Unless noted, calls come from the whole dose curve; as a rule, active = well fitted curve in the direction sought with a large enough effect; inconclusive = small, poorly fitted or top-dose-only effect, or another doubt; inactive = no such curve, though single readings can be large; an effect the other way counts as inactive or inconclusive.

SMILES	IL1B secr inh	TDP1 cell noCPT	SW480 rerep	MCF10A rereplic	BCR signal inh	TDP1 cell CPT
CC1CN1c1cc2c(c3c1ccn3C)C1CCC2C1 (configuration not stated)	21.8	8.2µM*	x	x	x	7.31µM*
COc1ccc(NC(=O)c2cn(CCC#N)nc2-c2cccc([N+](=O)[O-])c2)cc1	-9.1	-6.9%	-6.6%	-0.6%	-1.0%	-22.2%
CCOC(=O)c1cccc(NC(=O)NCc2ccc3c(c2)CCN3C(=O)c2ccccc2)c1	x	16.4µM*	x	x	x	16.4µM*
COC(=O)C[C@](O)(CCCC(C)(C)O)C(=O)O[C@@H]1C(OC)=C[C@]23CCCN2CCc2cc4c(cc2[C@H]13)OCO4	x	x	25.6%	u	x	x
O=C(Oc1ccccc1)N1CCC2(CCN(Cc3ccccc3)CC2)CC1	x	-7.9%	x	x	x	5.7%
COC(=O)C1=C(c2ccc(-c3ccccc3)c(F)c2)C[C@@H]2CC[C@H]1N2C(=O)N1CCOCC1	u	1.3µM*	-4.5%	2.7%	0.6%	1.16µM*
O=C(O)[C@@H](O)[C@H](O)[C@H](O)[C@@H](O)C(=O)O (tested in a mixture with another compound)	x	7.7%	x	x	x	u
COCCOc1ccc(C(F)(F)F)cc1NC(=O)CN1C(=O)NC2(CCCc3ccccc32)C1=O (configuration not stated)	-26.0	25.9µM*	u	0.8%	-17.6%	u
Cc1onc(-c2ccccc2Cl)c1C(=O)NCc1ccc2c(c1)cc(C)n2C	0.0	6.51µM*	0.4%	-4.5%	-7.4%	u
Cc1ccc(C(=O)N[C@@H](C)CN2C3=NC[C@@H](Cc4ccccc4)N3C[C@H]2Cc2ccc(O)cc2)cc1Br	-19.7	7.31µM*	-8.3%	5.3%	-14.7%	6.51µM*
CC(C)COP(=O)(c1ccc(N(C)C)cc1)C(O)c1ccccn1 (configuration not stated)	22.3	-25.8%	-8.8%	8.6%	u	8.3%
c1ccc2nc3ccccc3nc2c1	-16.5	1.6%	17.9%	u	8.4%	12.2%
O=S1(=O)N(Cc2ccccc2)CCCN1Cc1cccc(Cl)c1	x	u	x	x	x	-2.6%
CC1CCN(C(=O)N2c3ccccc3Sc3ccccc32)CC1	12.9	u	0.0%	u	u	u
BrCC(Br)(Br)Br	15.4	u	4.8%	u	u	9.2µM*
CCOc1cc2c(cc1OCC)-n1cccc1C(c1ccc(OC)cc1)NC2 (configuration not stated)	-63.0*	18.4µM*	u	u	-25.7%	u
Cc1ccccc1Cn1cccc(C(=O)Nc2nc3ccccc3s2)c1=O	x	16.4µM*	x	x	x	16.4µM*
CC[C@H]1C2CC3[C@@H]4N(C)c5ccccc5[C@]45C[C@@H](C2[C@H]5O)N3[C@@H]1O (some centres not stated)	x	-6.7%	x	x	x	-1.7%
CN(C)/C=C/C(=O)C(Cl)(Cl)Cl	-5.7	-7.8%	-15.6%	2.8%	-9.4%	-15.8%
O=C(c1ccc2c(c1)ncn2C1CCCCC1)N1CCC2(CC1)OCCO2	45.3	4.61µM*	11.6µM*	13µM*	u	6.51µM*
